# Experimental data from the supplement of paper PMC4466140.
# Biological target: AgAbp1
# Assay: SPOT peptide array binding signal intensity (averaged, normalized) (arbitrary units (background-subtracted, floor 0; scale differs between SH3 domains)); higher = stronger binding of the SH3 domain to the peptide
# Protocol: (§1)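 GST-tagged SH3 domains from S. cerevisiae (Sc), A. gossypii (Ag), C. albicans (Ca) and S. pombe (Sp) were incubated at 10 ug/ml overnight at 4 C on cellulose SPOT membranes carrying 292 synthetic 15-mer peptides mined from the S. cerevisiae proteome (cysteines replaced by serines). Binding was detected with anti-GST antibody, HRP secondary and chemiluminescence, quantified with Genespotter, and reported as normalized spot intensities averaged over biological replicates.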
row,Binder,SPOT peptide array binding signal intensity
1,KRKRRLPVSEDTNTK,42.5

# Biological target: AgBbc1
# Assay: as above
# Protocol: as §1
row,Binder,SPOT peptide array binding signal intensity
1,KRKRRLPVSEDTNTK,25

# Biological target: AgBem1-D1
# Assay: as above
# Protocol: as §1
row,Binder,SPOT peptide array binding signal intensity
1,KRKRRLPVSEDTNTK,322

# Biological target: AgBzz1-D1
# Assay: as above
# Protocol: as §1
row,Binder,SPOT peptide array binding signal intensity
1,KRKRRLPVSEDTNTK,26.5

# Biological target: AgBzz1-D2
# Assay: as above
# Protocol: as §1
row,Binder,SPOT peptide array binding signal intensity
1,KRKRRLPVSEDTNTK,47.5

# Biological target: AgCyk3
# Assay: as above
# Protocol: as §1
row,Binder,SPOT peptide array binding signal intensity
1,KRKRRLPVSEDTNTK,1

# Biological target: AgFus1
# Assay: as above
# Protocol: as §1
row,Binder,SPOT peptide array binding signal intensity
1,KRKRRLPVSEDTNTK,519

# Biological target: AgHof1
# Assay: as above
# Protocol: as §1
row,Binder,SPOT peptide array binding signal intensity
1,KRKRRLPVSEDTNTK,87

# Biological target: AgHse1
# Assay: as above
# Protocol: as §1
row,Binder,SPOT peptide array binding signal intensity
1,KRKRRLPVSEDTNTK,656

# Biological target: AgLsb1
# Assay: as above
# Protocol: as §1
row,Binder,SPOT peptide array binding signal intensity
1,KRKRRLPVSEDTNTK,1.5

# Biological target: AgLsb4
# Assay: as above
# Protocol: as §1
row,Binder,SPOT peptide array binding signal intensity
1,KRKRRLPVSEDTNTK,46.5

# Biological target: AgMyo5
# Assay: as above
# Protocol: as §1
row,Binder,SPOT peptide array binding signal intensity
1,KRKRRLPVSEDTNTK,1.5

# Biological target: AgNbp2
# Assay: as above
# Protocol: as §1
row,Binder,SPOT peptide array binding signal intensity
1,KRKRRLPVSEDTNTK,213

# Biological target: AgRvs167
# Assay: as above
# Protocol: as §1
row,Binder,SPOT peptide array binding signal intensity
1,KRKRRLPVSEDTNTK,3.5

# Biological target: AgSho1
# Assay: as above
# Protocol: as §1
row,Binder,SPOT peptide array binding signal intensity
1,KRKRRLPVSEDTNTK,53

# Biological target: AgSla1-D1-D2
# Assay: as above
# Protocol: as §1
row,Binder,SPOT peptide array binding signal intensity
1,KRKRRLPVSEDTNTK,25.5

# Biological target: AgSla1-D3
# Assay: as above
# Protocol: as §1
row,Binder,SPOT peptide array binding signal intensity
1,KRKRRLPVSEDTNTK,7

# Biological target: CaAbp1-D1
# Assay: as above
# Protocol: as §1
row,Binder,SPOT peptide array binding signal intensity
1,KRKRRLPVSEDTNTK,514

# Biological target: CaAbp1-D2
# Assay: as above
# Protocol: as §1
row,Binder,SPOT peptide array binding signal intensity
1,KRKRRLPVSEDTNTK,626

# Biological target: CaBbc1
# Assay: as above
# Protocol: as §1
row,Binder,SPOT peptide array binding signal intensity
1,KRKRRLPVSEDTNTK,97

# Biological target: CaBem1-D1
# Assay: as above
# Protocol: as §1
row,Binder,SPOT peptide array binding signal intensity
1,KRKRRLPVSEDTNTK,3

# Biological target: CaBzz1-D1
# Assay: as above
# Protocol: as §1
row,Binder,SPOT peptide array binding signal intensity
1,KRKRRLPVSEDTNTK,85

# Biological target: CaBzz1-D2
# Assay: as above
# Protocol: as §1
row,Binder,SPOT peptide array binding signal intensity
1,KRKRRLPVSEDTNTK,69.8

# Biological target: CaCyk3
# Assay: as above
# Protocol: as §1
row,Binder,SPOT peptide array binding signal intensity
1,KRKRRLPVSEDTNTK,24

# Biological target: CaFus1
# Assay: as above
# Protocol: as §1
row,Binder,SPOT peptide array binding signal intensity
1,KRKRRLPVSEDTNTK,1030

# Biological target: CaHof1
# Assay: as above
# Protocol: as §1
row,Binder,SPOT peptide array binding signal intensity
1,KRKRRLPVSEDTNTK,0.5

# Biological target: CaHse1
# Assay: as above
# Protocol: as §1
row,Binder,SPOT peptide array binding signal intensity
1,KRKRRLPVSEDTNTK,49

# Biological target: CaLsb1
# Assay: as above
# Protocol: as §1
row,Binder,SPOT peptide array binding signal intensity
1,KRKRRLPVSEDTNTK,0.75

# Biological target: CaLsb4
# Assay: as above
# Protocol: as §1
row,Binder,SPOT peptide array binding signal intensity
1,KRKRRLPVSEDTNTK,154

# Biological target: CaMyo5
# Assay: as above
# Protocol: as §1
row,Binder,SPOT peptide array binding signal intensity
1,KRKRRLPVSEDTNTK,3

# Biological target: CaNbp2
# Assay: as above
# Protocol: as §1
row,Binder,SPOT peptide array binding signal intensity
1,KRKRRLPVSEDTNTK,255

# Biological target: CaRvs167
# Assay: as above
# Protocol: as §1
row,Binder,SPOT peptide array binding signal intensity
1,KRKRRLPVSEDTNTK,8.67

# Biological target: CaRvs167-3
# Assay: as above
# Protocol: as §1
row,Binder,SPOT peptide array binding signal intensity
1,KRKRRLPVSEDTNTK,9.75

# Biological target: CaSho1
# Assay: as above
# Protocol: as §1
row,Binder,SPOT peptide array binding signal intensity
1,KRKRRLPVSEDTNTK,288

# Biological target: CaSla1-D1-D2
# Assay: as above
# Protocol: as §1
row,Binder,SPOT peptide array binding signal intensity
1,KRKRRLPVSEDTNTK,8

# Biological target: CaSla1-D3
# Assay: as above
# Protocol: as §1
row,Binder,SPOT peptide array binding signal intensity
1,KRKRRLPVSEDTNTK,8.75

# Biological target: ScAbp1
# Assay: as above
# Protocol: as §1
row,Binder,SPOT peptide array binding signal intensity
1,KRKRRLPVSEDTNTK,30

# Biological target: ScBbc1
# Assay: as above
# Protocol: as §1
row,Binder,SPOT peptide array binding signal intensity
1,KRKRRLPVSEDTNTK,30

# Biological target: ScBem1-D1
# Assay: as above
# Protocol: as §1
row,Binder,SPOT peptide array binding signal intensity
1,KRKRRLPVSEDTNTK,183

# Biological target: ScBzz1-D1
# Assay: as above
# Protocol: as §1
row,Binder,SPOT peptide array binding signal intensity
1,KRKRRLPVSEDTNTK,15.5

# Biological target: ScBzz1-D2
# Assay: as above
# Protocol: as §1
row,Binder,SPOT peptide array binding signal intensity
1,KRKRRLPVSEDTNTK,16.5

# Biological target: ScCyk3
# Assay: as above
# Protocol: as §1
row,Binder,SPOT peptide array binding signal intensity
1,KRKRRLPVSEDTNTK,143

# Biological target: ScFus1
# Assay: as above
# Protocol: as §1
row,Binder,SPOT peptide array binding signal intensity
1,KRKRRLPVSEDTNTK,298

# Biological target: ScHof1
# Assay: as above
# Protocol: as §1
row,Binder,SPOT peptide array binding signal intensity
1,KRKRRLPVSEDTNTK,3.5

# Biological target: ScHse1
# Assay: as above
# Protocol: as §1
row,Binder,SPOT peptide array binding signal intensity
1,KRKRRLPVSEDTNTK,1340

# Biological target: ScLsb1
# Assay: as above
# Protocol: as §1
row,Binder,SPOT peptide array binding signal intensity
1,KRKRRLPVSEDTNTK,1.5

# Biological target: ScLsb2
# Assay: as above
# Protocol: as §1
row,Binder,SPOT peptide array binding signal intensity
1,KRKRRLPVSEDTNTK,11

# Biological target: ScLsb3
# Assay: as above
# Protocol: as §1
row,Binder,SPOT peptide array binding signal intensity
1,KRKRRLPVSEDTNTK,562

# Biological target: ScLsb4
# Assay: as above
# Protocol: as §1
row,Binder,SPOT peptide array binding signal intensity
1,KRKRRLPVSEDTNTK,16

# Biological target: ScMyo3
# Assay: as above
# Protocol: as §1
row,Binder,SPOT peptide array binding signal intensity
1,KRKRRLPVSEDTNTK,5.75

# Biological target: ScMyo5
# Assay: as above
# Protocol: as §1
row,Binder,SPOT peptide array binding signal intensity
1,KRKRRLPVSEDTNTK,6.75

# Biological target: ScNbp2
# Assay: as above
# Protocol: as §1
row,Binder,SPOT peptide array binding signal intensity
1,KRKRRLPVSEDTNTK,210

# Biological target: ScPex13
# Assay: as above
# Protocol: as §1
row,Binder,SPOT peptide array binding signal intensity
1,KRKRRLPVSEDTNTK,0.5

# Biological target: ScRvs167
# Assay: as above
# Protocol: as §1
row,Binder,SPOT peptide array binding signal intensity
1,KRKRRLPVSEDTNTK,16.3

# Biological target: ScSho1
# Assay: as above
# Protocol: as §1
row,Binder,SPOT peptide array binding signal intensity
1,KRKRRLPVSEDTNTK,808

# Biological target: ScSla1-D1-D2
# Assay: as above
# Protocol: as §1
row,Binder,SPOT peptide array binding signal intensity
1,KRKRRLPVSEDTNTK,261

# Biological target: ScSla1-D3
# Assay: as above
# Protocol: as §1
row,Binder,SPOT peptide array binding signal intensity
1,KRKRRLPVSEDTNTK,103

# Biological target: SpAbp1-D1
# Assay: as above
# Protocol: as §1
row,Binder,SPOT peptide array binding signal intensity
1,KRKRRLPVSEDTNTK,214

# Biological target: SpBbc1
# Assay: as above
# Protocol: as §1
row,Binder,SPOT peptide array binding signal intensity
1,KRKRRLPVSEDTNTK,3

# Biological target: SpBzz1-D1
# Assay: as above
# Protocol: as §1
row,Binder,SPOT peptide array binding signal intensity
1,KRKRRLPVSEDTNTK,40

# Biological target: SpBzz1-D2
# Assay: as above
# Protocol: as §1
row,Binder,SPOT peptide array binding signal intensity
1,KRKRRLPVSEDTNTK,≤ 0

# Biological target: SpCyk3
# Assay: as above
# Protocol: as §1
row,Binder,SPOT peptide array binding signal intensity
1,KRKRRLPVSEDTNTK,6.5

# Biological target: SpHof1
# Assay: as above
# Protocol: as §1
row,Binder,SPOT peptide array binding signal intensity
1,KRKRRLPVSEDTNTK,150

# Biological target: SpHof1-2
# Assay: as above
# Protocol: as §1
row,Binder,SPOT peptide array binding signal intensity
1,KRKRRLPVSEDTNTK,12

# Biological target: SpHof1-3
# Assay: as above
# Protocol: as §1
row,Binder,SPOT peptide array binding signal intensity
1,KRKRRLPVSEDTNTK,602

# Biological target: SpHse1
# Assay: as above
# Protocol: as §1
row,Binder,SPOT peptide array binding signal intensity
1,KRKRRLPVSEDTNTK,391

# Biological target: SpLsb1
# Assay: as above
# Protocol: as §1
row,Binder,SPOT peptide array binding signal intensity
1,KRKRRLPVSEDTNTK,5.75

# Biological target: SpLsb4
# Assay: as above
# Protocol: as §1
row,Binder,SPOT peptide array binding signal intensity
1,KRKRRLPVSEDTNTK,268

# Biological target: SpMyo1
# Assay: as above
# Protocol: as §1
row,Binder,SPOT peptide array binding signal intensity
1,KRKRRLPVSEDTNTK,3.5

# Biological target: SpNbp2
# Assay: as above
# Protocol: as §1
row,Binder,SPOT peptide array binding signal intensity
1,KRKRRLPVSEDTNTK,331

# Biological target: SpPex13
# Assay: as above
# Protocol: as §1
row,Binder,SPOT peptide array binding signal intensity
1,KRKRRLPVSEDTNTK,8.5

# Biological target: SpRvs167
# Assay: as above
# Protocol: as §1
row,Binder,SPOT peptide array binding signal intensity
1,KRKRRLPVSEDTNTK,2.83

# Biological target: SpSla1-D1-D2
# Assay: as above
# Protocol: as §1
row,Binder,SPOT peptide array binding signal intensity
1,KRKRRLPVSEDTNTK,≤ 0

# Biological target: SpSla1-D3
# Assay: as above
# Protocol: as §1
row,Binder,SPOT peptide array binding signal intensity
1,KRKRRLPVSEDTNTK,6
